Compounds without any hit were thinned out: in the full panel of roughly 79,000, 15% have a hit. Active and inactive are the calls of the source. Rule as the data show it: active = growth inhibition above about 70%; inactive = the rest.
Tests used:
[1] = NCI Yeast Anticancer Drug Screen. Data for the rad52 strain (AID 147);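 also: 0% = growth of vehicle-treated control cultures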; conditions: S. cerevisiae rad52 mutant growth inhibition, stronger effect = higher value
Method in brief: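 Growth of repair-deficient yeast cells was compared between compound-treated and vehicle-treated cultures to give percent inhibition.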

[2] = NCI Yeast Anticancer Drug Screen. Data for the wt1 strain (AID 149);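 also: 0% = growth of vehicle-treated wt1 cultures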; conditions: S. cerevisiae wt1 strain (SPY 50644) growth inhibition, stronger effect = higher value
Method in brief: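 wt1 strain grown with compound or vehicle; inhibition taken from the growth difference.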

[3] = NCI Yeast Anticancer Drug Screen. Data for the rad50EPP+ strain (AID 151);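 also: 0% = growth of vehicle-treated control cultures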; conditions: S. cerevisiae rad50 mutant strain, stronger effect = higher value
Method in brief: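 Measured: growth inhibition of rad50EPP+ yeast. Reference: vehicle-treated controls. Screen uses strains with defined genetic alterations in DNA damage repair or cell cycle control.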

[4] = NCI Yeast Anticancer Drug Screen. Data for the mgt1 strain (AID 153); conditions: S. cerevisiae mgt1 mutant growth inhibition, stronger effect = higher value
Method in brief: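 Compounds were applied to mgt1 mutant yeast, and growth was then compared against vehicle-treated control cultures to give percent inhibition.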

[5] = NCI Yeast Anticancer Drug Screen. Data for the rad50 strain (AID 155);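 also: 0% = growth of vehicle-only cultures of the same strain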; conditions: S. cerevisiae rad50 strain growth inhibition, stronger effect = higher value
Method in brief: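 DNA repair mutant yeast, compound exposure, growth read-out; inhibition is taken relative to vehicle.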

[6] = NCI Yeast Anticancer Drug Screen. Data for the mec2-1 strain (AID 157); conditions: S. cerevisiae mec2-1 strain, stronger effect = higher value
Method in brief: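 Compounds were applied to mec2-1 yeast cells. Their growth was then compared with that of vehicle-treated cultures to give growth inhibition.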

[7] = NCI Yeast Anticancer Drug Screen. Data for the rad14 strain (AID 159);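 also: 0% = growth of vehicle-treated control cultures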; conditions: S. cerevisiae rad14 strain growth inhibition, stronger effect = higher value
Method in brief: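 DNA repair-defective yeast, compound-exposed; % growth inhibition derived by comparison with vehicle-treated controls.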

[8] = NCI Yeast Anticancer Drug Screen. Data for the sgs1 mgt1 strain (AID 161);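 also: 0% = growth of cultures given vehicle only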; conditions: S. cerevisiae sgs1 mgt1 strain, stronger effect = higher value
Method in brief: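 Growth of a repair-deficient yeast mutant was monitored after compound treatment and expressed as inhibition relative to vehicle-treated cultures.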

[9] = NCI Yeast Anticancer Drug Screen. Data for the cln2 rad14 strain (AID 165);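 also: 0% = growth equal to vehicle treated cultures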; conditions: S. cerevisiae cln2 rad14 strain, stronger effect = higher value
Method in brief: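 Strain: cln2 rad14 yeast, altered in cell cycle control and DNA damage repair. Read-out: growth inhibition vs vehicle.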

[10] = NCI Yeast Anticancer Drug Screen. Data for the bub3 strain (AID 167); conditions: S. cerevisiae bub3 mutant strain, stronger effect = higher value
Method in brief: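 In this screen, a yeast mutant lacking normal mitotic checkpoint function is challenged with compound. Relative growth versus vehicle gives the inhibition value.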

[11] = NCI Yeast Anticancer Drug Screen. Data for the wt2 strain (AID 169);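 also: 0% = growth of vehicle-treated yeast cultures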; conditions: S. cerevisiae wt2 strain growth inhibition, stronger effect = higher value
Method in brief: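 Growth of compound-treated yeast is measured and expressed as inhibition relative to vehicle-only controls.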

[12] = NCI Yeast Anticancer Drug Screen. Data for the mlh1 strain (AID 171);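 also: 0% = growth of vehicle-treated control cultures of the same strain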; conditions: S. cerevisiae mlh1 strain growth inhibition, stronger effect = higher value
Method in brief: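 Test agents were incubated with yeast bearing a defined DNA damage repair or cell cycle control alteration; values are growth inhibition normalised to vehicle-treated cultures.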

[13] = NCI Yeast Anticancer Drug Screen. Data for the sgs1 strain (AID 173);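 also: 0% = growth of vehicle-only control cultures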; conditions: S. cerevisiae sgs1 mutant, stronger effect = higher value
Method in brief: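 Strain with an altered DNA repair or cell cycle pathway exposed to compound. Growth then measured. Value = inhibition versus vehicle control.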

[14] = NCI Yeast Anticancer Drug Screen. Data for the mlh1 rad18 strain (AID 175); conditions: S. cerevisiae mlh1 rad18 strain growth inhibition, stronger effect = higher value
Method in brief: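 A repair-deficient yeast strain is exposed to test compound, and growth is scored relative to vehicle-treated controls.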

[15] = NCI Yeast Anticancer Drug Screen. Data for the rad18 strain (AID 177); conditions: S. cerevisiae rad18 mutant growth inhibition, stronger effect = higher value
Method in brief: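 DNA-repair-defective yeast; compound treatment; growth inhibition scored against vehicle.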

[16] = at 5.0 µM (retest, dose inferred, filed as 0.5)
[17] = at 50.0 µM (retest, dose inferred, filed as 5.0)

Measured: growth inhibition

O=C(O)c1cc2ccc(Cl)cc2c(O)c1C1=CCCCC1
active: [1]; at 100.0 µM 78% | [2]; at 100.0 µM 73% | [4]; at 100.0 µM 84% | [5]; at 50.0 µM 74.3% | [5]; at 100.0 µM 76% | [7]; at 100.0 µM 75% | [8]; [17] 76% | [8]; at 50.0 µM 79.8% | [10]; at 100.0 µM 78% | [11]; at 100.0 µM 87% | [12]; at 100.0 µM 87% | [13]; at 100.0 µM 88% | [14]; [17] 74% | [15]; at 100.0 µM 81%
inactive: [1]; at 1.2 µM 6% | [1]; at 3.7 µM 8% | [1]; at 11.0 µM 26% | [1]; at 33.0 µM 46% | [2]; at 1.2 µM -10% | [2]; at 3.7 µM 2% | [2]; at 11.0 µM 6% | [2]; at 33.0 µM 28% | [3]; at 1.2 µM 8% | [3]; at 3.7 µM 8% | [3]; at 11.0 µM 13% | [3]; at 33.0 µM 13% | [3]; at 100.0 µM 33% | [4]; at 1.2 µM 7% | [4]; at 3.7 µM -15% | [4]; at 11.0 µM 1% | [4]; at 33.0 µM 42% | [5]; at 1.2 µM -7% | [5]; at 3.7 µM -5% | [5]; [16] 33% | [5]; at 11.0 µM 11% | [5]; at 33.0 µM 36% | [5]; [17] 58% | [6]; at 1.2 µM 22% | [6]; at 3.7 µM 18% | [6]; [16] -1% | [6]; at 11.0 µM 22% | [6]; at 33.0 µM 40% | [6]; [17] 58% | [6]; at 50.0 µM 69.1% | [6]; at 100.0 µM 69% | [7]; at 1.2 µM -6% | [7]; at 3.7 µM -10% | [7]; at 11.0 µM 9% | [7]; at 33.0 µM 30% | [8]; [16] 0% | [9]; [16] 12% | [9]; [17] 63% | [9]; at 50.0 µM 56.9% | [10]; at 1.2 µM 14% | [10]; at 3.7 µM -8% | [10]; [16] 26% | [10]; at 11.0 µM -5% | [10]; at 33.0 µM 32% | [10]; [17] 64% | [10]; at 50.0 µM 60.4% | [11]; at 1.2 µM 5% | [11]; at 3.7 µM 5% | [11]; at 11.0 µM 23% | [11]; at 33.0 µM 52% | [12]; at 1.2 µM 26% | [12]; at 3.7 µM 24% | [12]; at 11.0 µM 41% | [12]; at 33.0 µM 68% | [13]; at 1.2 µM 23% | [13]; at 3.7 µM 23% | [13]; at 11.0 µM 39% | [13]; at 33.0 µM 65% | [14]; [16] -7% | [14]; at 50.0 µM 62.4% | [15]; at 1.2 µM 22% | [15]; at 3.7 µM 21% | [15]; at 11.0 µM 25% | [15]; at 33.0 µM 52%

Reference: PubChem BioAssay (NCI)
